The structures appear in SMILES notation. About 83,000 compounds went through this panel and 20% of them were active in at least one assay; those are over-represented in the sample as a whole.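 Negative percent growth values reflect cell death: -40 means 40% of the cells present at the start died, and -100 means all died.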 Values without a mark were called inactive. Activity calls are given as the source filed them. How the source made its calls: active means growth percent below 10; inactive means the rest.

Holding throughout (assay): NCI-60 one-dose screen, 48 h (100 = growth as untreated, 0 = no growth, -100 = all killed)
What all share (conditions): 10 µM unless noted

Assay [1] relates to NCI-H23 lung.
The test system of assay [2] is NCI-H226 lung.
In assay [3] the test system is NCI-H322M lung.
In assay [4] the test system is HOP-62 NSCLC.
Assay [5] relates to NCI-H460 lung.
Assay [6] has as its system HOP-92 NSCLC.
The subject of assay [7] is NCI-H522 lung.
The test system of assay [8] is A549/ATCC NSCLC.
For assay [9], the system named is 786-0 renal.
Assay [10] deals with COLO 205 colon.
The test system of assay [11] is DU-145 prostate.
Assay [12] has as its system K-562 leukemia.
Assay [13] concerns MALME-3M melanoma.
Assay [14] deals with MDA-MB-231 breast.
Assay [15] deals with RXF 393 renal.
Assay [16] relates to SF-268 CNS.
The subject of assay [17] is SF-295 CNS.
For assay [18], the system named is SF-539 CNS.
The subject of assay [19] is UACC-257 melanoma.
Assay [20] deals with M14 melanoma.

`COc1cc2c(c(OC)c1OC)-c1ccc(N)c(=O)cc1[C@@H](NC(C)=O)CC2`: the growth in assay [1] was 4.57% (active); in assay [2], 40.1%; in [3] it was 27.4%; in assay [4] it was 46.1%; in assay [5], -2.43% (active); in assay [6], 31%. Moreover, the growth in [7] was -34.2% (active); in [8], 21.3%; in assay [9] it was 19.7%; in [10], -71.8% (active); in assay [11] it was -28.8% (active); in assay [12] it was 17.3%. For the same compound, the growth in assay [13] is 58.4%; in assay [14], -9.55% (active); in assay [15], -5.16% (active); in assay [16], 17.9%; in [17], 17.7%; in assay [18] it was -14% (active). The growth in [19] is 61.2%; in assay [20], -21.8% (active).

In the case of `CCC1=CCC[C@@]2(C)CCC[C@@]3(C)CCCC(C)(C)[C@]1([O-])[O+]32`, the growth was 99.7% in assay [1]; 102% in assay [2]; 116% in [3]; 104% in assay [4]; 109% in assay [5]; 87.8% in [6]. The growth is 93.9% in assay [7]; 103% in [8]; 97.9% in assay [9]; 112% in [10]; 105% in assay [11]; 101% in assay [12]. Also, the growth was 107% in [13]; 121% in assay [14]; 111% in assay [15]; 107% in assay [16]; 99.7% in [17]; 103% in assay [18]. Further, the values for the growth in assay [19] and in assay [20] were 105% and 101%, respectively.

Consider `O=C(O)c1cn(C2CC2)c2cc(N3CCN(C(=O)/C=C/c4ccc(Cl)cc4)CC3)c(F)cc2c1=O`, for which the growth was 86.8% in assay [1]; 91.5% in assay [2]; 71.5% in [3]; 80.8% in assay [4]; 58.7% in assay [5]; 57.4% in assay [6]. Moreover, the growth in assay [7] is 75.1%; in [8], 77.4%; in assay [9], 76.4%; in assay [10] it was 98.9%; in [11] it was 84.4%; in [12], 74.2%. The growth was 84.6% in [13]; 68.1% in assay [14]; 72% in assay [15]; 62.4% in assay [16]; 80.7% in assay [17]; 72.2% in [18]. The growth was 81.9% in [19] and 82.8% in assay [20].

On to `CC(C)(C)OC(=O)NC(CSCc1ccccc1)C(=O)ON1C(=O)CCC1=O` (stereo not given), for which the growth in assay [1] was 94.3%; in assay [2] it was 110%; in assay [3], 131%; in [4], 105%; in assay [5] it was 111%; in assay [6], 92.4%. In addition, the growth is 91.5% in [7]; 106% in assay [8]; 114% in [9]; 112% in assay [10]; 112% in assay [11]; 100% in [12]. The growth was 101% in assay [13]; 111% in assay [14]; 124% in assay [15]; 102% in assay [16]; 124% in assay [17]; 99.5% in [18]. In addition, the growth in [19] was 99.8%; in assay [20] it was 104%.

As for `CC(C)(C)n1cc(-c2ccnc(NCCNS(=O)(=O)c3ccc(C(F)(F)F)cc3)c2)c(-c2cccc(O)c2)n1`, the growth in assay [1] is 55.8%; in assay [2], 67.2%; in [3], 74.9%; in assay [4] it was 71.5%; in assay [5], 21.2%; in assay [6], 35.4%. In addition, the growth in assay [7] is 49%; in assay [8], 41.1%; in assay [9], 33.9%; in [10] it was -33.8% (active); in assay [11], 75.7%; in assay [12], 7.42% (active). The growth in [13] was 42.3%; in assay [14] it was 46%; in assay [15], 37%; in [16], 56.6%; in assay [17], 44.3%; in [18], 54%. Also, the growth in assay [19] is 47.2%; in [20] it was 44.7%.

For the compound `COc1ccc2c(c1)[nH]c(=O)c1c3cc(C)c(C)cc3cn21`, the growth in assay [1] is 51.4%; in [2], 37%; in [3] it was -25.1% (active); in [4], -27.8% (active); in assay [5], -16.4% (active); in assay [6], -41.7% (active). For the same compound, the growth in [7] is -55.8% (active); in assay [8] it was -4.9% (active); in [9] it was 30.9%; in assay [10], -48% (active); in assay [11] it was -68% (active); in [12], 35.9%. Also, the growth was 15.6% in assay [13]; -35.7% (active) in [14]; -48.6% (active) in assay [15]; -3.98% (active) in assay [16]; -51.7% (active) in [17]; 8.86% (active) in [18]. Also, the growth in assay [19] was 66.8%; in [20], -33.5% (active).

As to `CCNc1nc(S(=O)(=O)CC)nc2ccccc12`, the growth in assay [1] was 103%; in assay [2], 102%; in assay [3] it was 104%; in [4], 96.1%; in [5] it was 101%; in assay [6], 104%. For the same compound, the growth in assay [7] was 81.8%; in assay [8], 105%; in assay [9], 101%; in [10], 114%; in assay [11], 103%; in [12], 85.2%. The growth was 83.3% in [13]; 102% in assay [14]; 107% in assay [15]; 92.3% in assay [16]; 105% in assay [17]; 88.3% in assay [18]. Also, the results for the growth in assay [19] and in [20] were 85.5% and 96.8%, respectively.

With `Cn1c(=O)cc(NC(=O)CN2CCN(c3cc4c(cc3F)c(=O)c(C(=O)O)cn4C3CC3)CC2)[nH]c1=O`, the growth in [1] was 99.9%; in assay [2], 95.5%; in assay [3], 102%; in assay [4], 98.9%; in assay [5], 105%; in assay [6], 99.8%. Besides, the growth was 91.7% in assay [7]; 98.8% in [8]; 102% in assay [9]; 106% in [10]; 103% in [11]; 100% in assay [12]. In addition, the growth in assay [13] was 104%; in assay [14], 98.5%; in assay [15], 102%; in assay [16], 92.7%; in assay [17] it was 101%; in assay [18] it was 102%. For the same compound, the growth in assay [19] was 100%; in [20], 96.5%.

The values are drawn from PubChem BioAssay (NCI).
